Compound activity deposited in PubChem BioAssay by several laboratories.
SRC2 inh: inhibition of GAL4-SRC2 driven luciferase reporter, primary screen, SRC2 inhibitor project, cell-based, luminescence | Nuclear receptor coactivator 2 (Homo sapiens), Q15596 | HEK293 GAL4-SRC2 luciferase reporter | inhibition, % at 9 µM | 370,000 tested, 0.17% active;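 active means inhibition above the mean inhibition of all tested compounds plus 3 SD, set per campaign, cut at about 52% in these data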;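 further: 0% = DMSO treated cells and 100% = cells given Gossypol at 36 µM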
LRH-1 inv ag: LRH-1 (NR5A2) inverse agonists, primary screen, cell-based, luminescence, HEK293T, StAR-luciferase reporter. inhibition, % at 3.6 µM. LRH-1 transfected, 24 h. AID 602396, 2012. Nuclear receptor subfamily 5 group A member 2 (Homo sapiens), O00482. 360,000 tested, 0.13% active;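 active means inhibition above the mean inhibition of all tested compounds plus 3 SD, cut at about 73% in these data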;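 further: 0% = DMSO wells and 100% = reporter-only cells lacking LRH-1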
Gli-Sufu block: Gli-Sufu pathway antagonists, primary screen, luciferase luminescence, Sufu-KO-LIGHT cells, uHTS; Sufu-KO-LIGHT fibroblasts, Gli luciferase reporter luminescence; inhibition, % at 5 µM; 340,000 tested, 0.74% active;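 active means inhibition above about 55%, limit read from the data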;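 further: 0% = DMSO-treated cells and 100% = wells with medium but no cells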
NR2F2 inh: NR2F2 transcriptional activity inhibitors, primary screen, cell-based, luciferase reporter, HEK293T, luminescence. AID 686940, 2013. HEK293T NGFI-A luciferase reporter. COUP transcription factor 2 (Homo sapiens), P24468. inhibition, % at 8.6 µM. 370,000 tested, 0.7% active;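 active means inhibition above a per-plate cutoff, mean inhibition of test wells between control levels plus 3 SD, cut at about 38% in these data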;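 further: cells cotransfected with COUP-TFII expression vector driving the NGFI-A reporter; 0% = median of COUP-TF2 test wells and 100% = reporter-only cells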
NCOA1 inh: SRC1 coactivator transcriptional activity inhibitors, primary screen, cell-based, luminescence; Nuclear receptor coactivator 1 (Homo sapiens), Q15788; 360,000 tested, 0.12% active; AID 588354, 2011; inhibition, % at 3.6 µM; HEK293 GAL4-SRC1 luciferase reporter;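 active means inhibition above the campaign mean plus 3 SD, with each screening campaign given its own cutoff, cut at about 60% in these data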;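 further: 0% = DMSO treated cells and 100% = gossypol at 36 µM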
NCOA3 inh: SRC3 coactivator transcriptional activity inhibitors, primary screen, cell-based, luminescence. Nuclear receptor coactivator 3 (Homo sapiens), Q9Y6Q9. HEK293 GAL4-SRC3 luciferase reporter. inhibition, % at 3.6 µM. 360,000 tested, 0.17% active. AID 588352, 2011;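 active means inhibition above a per-campaign cutoff, the mean of all compounds plus 3 SD, cut at about 60% in these data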;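 further: 0% = DMSO-treated cells and 100% = gossypol-treated cells at 36 µM; higher means less SRC3-driven luciferase light from the GAL4 reporter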
Target sequence (Q9Y6Q9 whole entry, looked up, the tested form may be a part): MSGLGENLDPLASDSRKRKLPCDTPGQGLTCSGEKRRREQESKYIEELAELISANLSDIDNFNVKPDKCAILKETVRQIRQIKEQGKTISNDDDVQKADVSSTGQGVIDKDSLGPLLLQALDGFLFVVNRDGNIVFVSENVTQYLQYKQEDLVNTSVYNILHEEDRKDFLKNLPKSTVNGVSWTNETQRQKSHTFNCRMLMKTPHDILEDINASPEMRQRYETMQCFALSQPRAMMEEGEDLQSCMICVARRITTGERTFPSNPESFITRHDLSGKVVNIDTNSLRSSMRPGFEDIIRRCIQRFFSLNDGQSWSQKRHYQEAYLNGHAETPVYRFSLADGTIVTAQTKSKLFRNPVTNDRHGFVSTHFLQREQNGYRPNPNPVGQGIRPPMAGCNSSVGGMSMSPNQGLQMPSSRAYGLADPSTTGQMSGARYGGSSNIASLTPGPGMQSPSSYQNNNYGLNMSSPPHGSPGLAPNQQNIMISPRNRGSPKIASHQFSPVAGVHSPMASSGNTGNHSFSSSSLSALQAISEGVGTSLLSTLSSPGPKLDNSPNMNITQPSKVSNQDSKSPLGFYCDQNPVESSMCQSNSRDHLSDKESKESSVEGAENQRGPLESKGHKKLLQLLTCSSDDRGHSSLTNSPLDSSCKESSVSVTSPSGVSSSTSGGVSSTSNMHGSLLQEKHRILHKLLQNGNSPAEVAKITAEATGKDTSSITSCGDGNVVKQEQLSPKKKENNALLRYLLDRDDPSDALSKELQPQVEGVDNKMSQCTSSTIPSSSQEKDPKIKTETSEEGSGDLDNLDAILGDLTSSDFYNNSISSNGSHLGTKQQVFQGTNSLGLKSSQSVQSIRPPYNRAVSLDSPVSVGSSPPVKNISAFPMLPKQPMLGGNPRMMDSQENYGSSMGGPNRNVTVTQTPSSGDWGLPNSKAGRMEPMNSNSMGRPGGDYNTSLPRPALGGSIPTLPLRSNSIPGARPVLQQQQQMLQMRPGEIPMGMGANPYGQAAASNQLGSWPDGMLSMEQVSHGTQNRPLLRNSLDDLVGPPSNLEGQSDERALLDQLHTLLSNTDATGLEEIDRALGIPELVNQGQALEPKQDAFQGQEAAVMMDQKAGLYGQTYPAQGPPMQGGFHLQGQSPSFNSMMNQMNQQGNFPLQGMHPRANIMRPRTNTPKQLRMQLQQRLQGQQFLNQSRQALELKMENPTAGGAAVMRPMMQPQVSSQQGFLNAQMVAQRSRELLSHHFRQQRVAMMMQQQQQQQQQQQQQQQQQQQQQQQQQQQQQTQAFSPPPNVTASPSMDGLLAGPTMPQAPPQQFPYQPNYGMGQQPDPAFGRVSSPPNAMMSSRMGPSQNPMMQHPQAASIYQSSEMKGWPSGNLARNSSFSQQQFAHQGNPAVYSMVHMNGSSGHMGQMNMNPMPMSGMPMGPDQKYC
Gal4-VP16 ctr: Gal4-VP16 luciferase reporter inhibitors, counter-screen for COUP-TFII antagonist project, cell-based, luminescence, HEK293. shares compounds with NR2F2 inh. AID 687007, 2013. inhibition, % at 8.5 µM. 2,500 tested, 25% active; in the data active means inhibition above about 13%
NR2F2 inh conf: NR2F2 transcriptional activity inhibitors, confirmation, cell-based, luciferase reporter, HEK293, triplicate; shares compounds with NR2F2 inh; HEK293 NGFI-A luciferase reporter, luminescence; inhibition, % at 8.5 µM; 2,500 tested, 45% active;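 active means mean inhibition over three repeats above a set limit taken from the earlier primary screen, cut at about 38% in these data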;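 further: 100% = cells given the luciferase reporter alone without the COUP-TF2 vector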
* marks the source's active call; other numbers are inactive results; i = inactive; . = no result given. Hits are enriched below; roughly 1.3% of the tested compounds scored in any of these assays.

SMILES	SRC2 inh	LRH-1 inv ag	Gli-Sufu block	NR2F2 inh	NCOA1 inh	NCOA3 inh	Gal4-VP16 ctr	NR2F2 inh conf
COc1ccc(CCNC(=O)c2c(N)[nH]c(C(=O)c3ccccc3)c2-c2ccc(N(C)C)cc2)cc1	.	.	.	44*	.	.	-20	3
C=CCNc1nc(-c2sc(NC(=O)C(C)(C)C)nc2C)c(-n2cc(-c3ccccc3)nn2)s1	23	26	.	38*	.	.	-5	10
c1ccc(-c2noc(-c3ccncc3)n2)nc1	-32	-152	-34	-43	-116	-67	.	.
COc1ccc(NS(=O)(=O)c2cccc(C(=O)NN=Cc3ccc(OC)cc3OC)c2)cc1	9	-1	-6	38*	0	-2	-7	-5
O=C(Nc1ccc(Cc2ccncc2)cc1)C1CCC(N2C(=O)C3C4C=CC(C4)C3C2=O)CC1 (stereo unspecified)	10	12	11	38*	3	2	0	6
COc1ccc(-c2csc(NC(=O)C3=NN(c4ccccc4)C(=O)CC3)n2)cc1	5	7	2	49*	17	18	-25	19
CN(Cc1ccccc1)C(=O)c1cccc(NC(=O)Cc2ccc(NC(=O)C3CCN(C(=O)CCc4ccccc4)CC3)cc2)c1	31	7	20	70*	15	8	5	43*
COc1cc(-c2cnc3c(NC(C)=O)cc(-c4ccc(N5CCN(C)CC5)cc4)cn23)cc(OC)c1OC	13	-18	.	41*	27	14	-15	9
C=CCn1c(COc2cccc(C)c2C)nnc1SCC(=O)N1CCN(c2ccccc2)CC1	0	10	28	44*	1	0	11	38*
O=C1CCCCC1Sc1nnc(-c2ccc3c(c2)OCO3)o1 (stereo unspecified)	57*	9	-2	64*	43	45	22*	59*
O=C(c1cc(F)cc(F)c1)N1CCCC(c2nc(-c3cccs3)no2)C1 (stereo unspecified)	-2	.	.	-3	.	.	.	.
O=C(Nc1ccc(Oc2cccnc2)nc1)c1ccc(C(F)(F)F)cc1	28	29	3	66*	23	40	2	38*
FC(F)(F)c1cccc(Cn2ccc3ccc(-c4ccc5ccn(Cc6cccc(C(F)(F)F)c6)c5c4)cc32)c1	6	.	.	1	.	.	.	.
O=C(Nc1nc(-c2ccc(S(=O)(=O)N3CCCCCC3)cc2)cs1)c1ccccc1	16	11	25	54*	26	29	4	34
CCOC(=O)N1CCN(C(=O)c2ccc3c(c2)N(C)C(=O)/C(=C\c2ccc(OCC)c(OC)c2)S3)CC1	16	26	-8	51*	-16	-1	2	24
CCN1/C(=C/C(C)=O)Sc2ccc(OC)cc21	16	8	-3	-18	7	3	.	.
Nc1cc(S(=O)(=O)c2ccc(N3CCCCC3)c(N)c2)ccc1N1CCCCC1	1	1	.	43*	0	2	5	22
CCc1ccc(NC(=O)C2CCN(S(=O)(=O)c3ccc4c(c3)NC(=O)C(C)S4)CC2)cc1 (stereo unspecified)	17	-8	26	58*	1	3	8	40*
CC(C)C(=O)N1CCN(c2nc3ccc(Cl)cc3s2)CC1	-24	-78	-82	-4	-71	-34	.	.
CC(C)c1ccc(N2C(=O)C3C4C=CC(CC4)C3C2=O)cc1 (stereo unspecified)	21	7	4	5	10	-6	.	.
COc1ccc(CN2C(NC(=O)OCc3ccccc3)=NC3=CC(C)(C)n4c(=O)n(-c5ccccc5)c(=O)n4C32)c(OC)c1 (stereo unspecified)	-29	.	.	-8	.	.	.	.
O=C(CCCN1C(=O)/C(=C/c2ccccc2Cl)SC1=S)NNC(=O)c1ccccc1Cl	83*	46	31	69*	52	60	69*	71*
CCn1c(SCC(=O)N2CCN(c3ccccc3)CC2)nnc1-c1c[nH]c2ccccc12	20	7	6	46*	16	12	8	37
O=C(COC(=O)CCN1C(=O)/C(=C\C=C\c2ccccc2)SC1=S)Nc1cc(F)ccc1F	43	8	12	42*	16	23	53*	64*
CCC1=Nc2cc(C(=O)NCc3ccco3)ccc2Sc2ccccc21	-2	11	-4	8	-10	-8	.	.
SMILES	SRC2 inh	LRH-1 inv ag	Gli-Sufu block	NR2F2 inh	NCOA1 inh	NCOA3 inh	Gal4-VP16 ctr	NR2F2 inh conf
Nc1ccn(C2OC(CO)C(O)C2O)c(=O)n1 (stereo unspecified)	-7	2	.	3	43	29	.	.
CCCc1nnc(NC(=O)CCC(=O)N2CCN(Cc3cc(F)ccc3OC)CC2)s1	12	11	6	2	4	5	.	.
COc1ccc2[nH]c3c(c2c1)CCN[C@]31C(=O)N(c2ccccc2)c2ccccc21	7	.	.	-12	.	.	.	.
COc1ccc(NC(=O)c2oc3ccccc3c2NC(=O)c2ccco2)cc1	-18	15	-4	2	-18	11	.	.
COc1ccc(-c2c[n+]3c(n2-c2ccc(C)cc2)CCCCC3)cc1	22	72	79*	71*	35	58	10	61*
O=C(COc1ccccc1[N+](=O)[O-])N1CCC(Cc2ccccc2)CC1	-19	8	1	14	-2	6	.	.
C=CCN1C(=O)c2n[nH]c(C(C)C)c2C1c1ccc(C)cc1 (stereo unspecified)	26	.	.	10	.	.	.	.
CCC(C)CNC(=O)c1cn(C(C)c2ccccc2)nn1 (stereo unspecified)	1	.	.	-16	.	.	.	.
CCCCCn1c2c(c(=N)c3ccccc31)CCC2	25	61	84*	66*	34	50	14*	54*
COc1ccccc1-n1c(-c2ccccc2)c[nH]c1=S	-3	-8	0	4	-18	15	.	.
O=C(NCc1ccncc1)c1ccc(-c2ccc(F)c(F)c2)c2ccoc12	-1	32	.	70*	22	8	6	41*
Cn1c(=O)cc(OCCCC(=O)NCc2cccnc2)c2ccccc21	-18	12	1	-16	-23	13	.	.
